Most compounds without a hit are left out; they make up all but 4.1% or so of the library.
tim23-1 inh – inhibits growth of tim23-1 mutant yeast. S. cerevisiae tim23-1 growth, BacTiter-Glo luminescence, 24 h. inhibition, % at 20 µM. actives 1.3% (n = 330,000);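 active means growth inhibition of the mutant yeast at or above 50%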;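 further: temperature-sensitive mutant grown at 25 °C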
NALP3 yeast inh – inhibitors of NALP3 inflammasome in yeast. Yeast reconstituted NLRP3/ASC/caspase-1, beta-gal luminescence, 24 h. inhibition, % at 10 µM. actives 0.39% (n = 330,000);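 active means inhibition of 50% or more; inactive means inhibition below 50%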
NALP1 inh – inhibitors of NALP1 inflammasome in yeast; actives 0.61% (n = 280,000); S. cerevisiae NALP1/ASC/caspase-1 growth, X-gal OD620, 72 h; inhibition, % at 10 µM; in the data active means inhibition mostly above about 24%, no sharp cut-off; inactive means mostly below about 32%
tim10-1 inh – growth inhibitors of tim10-1 mutant yeast; S. cerevisiae tim10-1 ts strain growth, BacTiter-Glo, 24 h; inhibition, % at 20 µM; actives 2.2% (n = 330,000);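 active means inhibition of at least 40%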;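 further: mutant grown at 25 °C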
TIM10 inh – growth inhibitors of TIM10 yeast strain | S. cerevisiae TIM10 strain growth, BacTiter-Glo luminescence, 24 h | inhibition, % at 10 µM | actives 1.4% (n = 330,000);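 active means inhibition of 40% or more at the single tested concentration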;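 further: wild-type TIM10 isogenic control strain grown at permissive 25 °C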
tim10-1 conf – tim10-1 yeast growth inhibition, confirmed; actives 56% (n = 7,400); shares compounds with tim10-1 inh; inhibition, % at 20 µM; S. cerevisiae tim10-1 ts strain growth, BacTiter-Glo, 24 h; AID 463213;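 active means inhibition of yeast growth at or above a set limit in either of two repeat tests at 20 µM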;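 further: tim10-1 mutant grown at permissive 25 °C to find synthetic lethal compounds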
tim10 confirm – TIM10 yeast growth inhibition, confirmed; shares compounds with TIM10 inh; S. cerevisiae tim10 strain growth, BacTiter-Glo luminescence, 24 h; inhibition, % at 10 µM; actives 63% (n = 4,600); AID 463215;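 active means inhibition of yeast growth at or above a set limit in either of two replicates at 10 µM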; further: this counterscreen used the strain with wild-type TIM10
tim23-1 conf – confirmation of tim23-1 mutant yeast growth inhibitors | shares compounds with tim23-1 inh | S. cerevisiae tim23-1 growth, BacTiter-Glo luminescence, 24 h | inhibition, % at 20 µM | actives 83% (n = 4,400) | AID 463218;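 active means inhibition above about 39% in either of two replicate wells at 20 µM, limit read from the data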;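 further: temperature-sensitive tim23-1 mutant grown at 25 °C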
A number is an active result; n = inactive; x = no result given.

SMILES | tim23-1 inh | NALP3 yeast inh | NALP1 inh | tim10-1 inh | TIM10 inh | tim10-1 conf | tim10 confirm | tim23-1 conf
CCOC(=O)c1sc(-c2ccc(C(F)(F)F)cc2)nc1O | 74 | n | 32 | 46 | n | n | x | n
O=C(OCc1nnc(-c2ccccc2)o1)c1ccc([N+](=O)[O-])o1 | 80 | n | x | 78 | n | 59 | x | 84
CCOc1ccc(NC(=S)NNC(=O)c2ccc(Br)cc2)cc1 | n | n | n | n | n | x | x | x
Cc1cc(Cl)ccc1N=c1ssnc1Cl | 59 | n | n | 52 | n | 55 | x | 77
O=C(NCCC1=CCCCC1)C1CCN(S(=O)(=O)c2cccc(C(F)(F)F)c2)CC1 | n | n | x | n | n | x | x | x
O=C(CSc1nc(O)cc(=O)[nH]1)N1c2ccccc2Sc2ccccc21 | n | n | n | n | n | x | x | x
NS(=O)(=O)c1ccc(NC(=O)Nc2ccc(C(F)(F)F)cc2)cc1 | n | n | n | n | n | x | x | x
CC1(c2ccc3ccccc3c2)NC(=O)N(CC(=O)N2CCN(c3ccccc3O)CC2)C1=O (stereo unspecified) | n | n | n | n | n | x | x | x
Cc1ccccc1OCC(=O)N/N=C/c1cc2ccccc2nc1Cl | n | n | n | n | n | x | x | x
CCCCOC(=O)n1c(=O)oc2cc(S(=O)(=O)N3CCCCC3)ccc21 | 51.6 | n | n | 40.1 | 43.3 | 39.1 | n | 55.2
Oc1c(Br)cc(C2N=C(c3ccccc3)NO2)cc1Br (stereo unspecified) | 67 | n | n | 44 | n | 58 | x | 68
Cc1ccc(C(=O)CSC2=C(C#N)C(c3ccco3)C3=C(CCCC3=O)N2)cc1 (stereo unspecified) | n | n | n | n | n | x | x | x
O=C(Cc1ccc(F)cc1)c1ccc(O)cc1O | 55 | n | n | 44 | n | 35 | x | 44
COc1ccccc1C/C(N)=N/OC(=O)/C=C/c1ccccc1 | 75 | n | n | 53 | 83 | 33 | 83 | 76
CCN(CC)CCNc1ccc2nnc(CCNS(=O)(=O)c3ccc(C)cc3)n2n1 | n | n | n | n | n | x | x | x
O=S(=O)(Nc1ccc(N2CCOCC2)cc1)c1c(F)cc(F)cc1Br | n | n | n | n | n | x | x | x
Oc1ccc(Nc2nc(-c3ccccc3)nc3ccccc23)cc1 | 60.9 | n | n | 59.0 | 41.6 | 45.7 | 51.7 | 59.4
CC(=O)/C=C/c1ccc2ccccc2n1 | 71 | n | n | 65 | 59 | 65 | 60 | 82
CC1CCc2[nH]c3ccc(C(=O)O)cc3c2C1 (stereo unspecified) | n | n | n | n | n | x | x | x
Oc1cccc2ccc(Nc3ccccn3)nc12 | 52 | n | n | 67 | n | 64 | x | 79
O=[N+]([O-])c1ccccc1S(=O)(=O)Nc1ccc(S(=O)(=O)Nc2nccs2)cc1 | 63 | n | n | 61 | 51 | 63 | 54 | 56
Cn1cccc1C(=O)OCC(=O)N1c2ccccc2NC(=O)C1(C)C | n | n | n | n | n | x | x | x
COC(=O)C1=C(C)N(c2ccc(Cl)cc2)/C(=C/c2ccc(O)cc2)C1=O | n | n | n | n | n | x | x | x
Cc1ccc(-c2nc3ncccc3o2)cc1NC(=O)c1ccc([N+](=O)[O-])o1 | 84 | n | n | 74 | 83 | 82 | 85 | n
O=C(c1ccc(Cl)cc1)C(CN1CCCC1)c1ccccc1 (stereo unspecified) | 57 | n | 43 | 62 | 46 | n | 51 | n
SMILES | tim23-1 inh | NALP3 yeast inh | NALP1 inh | tim10-1 inh | TIM10 inh | tim10-1 conf | tim10 confirm | tim23-1 conf
CSc1ncc(Cl)c(C(=O)Nc2ccc(C)c(C)c2)n1 | n | n | n | n | n | x | x | x
C[C@@H]1CC=C[C@@H]2[C@H]1C(=O)N(Cc1ccccc1)[C@H]2c1cccc(Br)c1 | n | x | x | n | n | x | x | x
Clc1ncnc2scc(-c3ccc(Br)cc3)c12 | 50 | n | n | n | n | n | x | 52
CC(SC#N)C(=O)C12CC3CC(CC(C3)C1)C2 (stereo unspecified) | 65.6 | n | n | 53.1 | 55.4 | 39.4 | 40.6 | 50.5
O=C(CN1CCN(S(=O)(=O)c2ccc(Br)cc2)CC1)c1ccc(O)c(O)c1 | n | n | n | n | n | x | x | x
COc1ccccc1N1CCN(C(=O)CN2C(=O)c3ccccc3C2=O)CC1 | n | n | n | n | n | x | x | x
Cc1ccc(Nc2cc(C)nc(-c3ccccc3)n2)cc1 | 51 | n | n | 42 | n | 33 | x | 58
CCCC(=O)Nc1cc(C)c(NC(=O)c2cccs2)cn1 | n | n | n | n | n | x | x | x
Oc1ccc(C=Nc2ccccc2-c2nc3ccccc3[nH]2)cc1 | n | n | n | n | n | x | x | x
Cc1cccc(C2=NN(c3ccc(Br)cc3)[C@@H](C(=O)N3CCOC3=O)[C@@H]2c2ccc(Cl)cc2)c1 | n | x | x | n | n | x | x | x
COC(=O)c1cc(-c2ccc(OC)cc2)n[nH]1 | n | n | n | n | n | x | x | x
CCOC1=NN(c2ncc(C(F)(F)F)cc2Cl)C(=O)/C1=C/N(C)C | n | n | n | n | n | x | x | x
O=c1c2c([N+](=O)[O-])cc([N+](=O)[O-])cc2nc2ccccn12 | 85 | n | n | 42 | n | 68 | x | 87
O=C(c1noc2c1CCc1ccccc1-2)N1CCOCC1 | n | n | x | n | n | x | x | x
COC(=O)c1sccc1NC(=S)N1CCN(c2ccccc2F)CC1 | n | n | n | n | n | x | x | x
CC(C)Sc1nc(N)nc(-c2cccs2)c1C#N | 65 | n | n | 48 | n | n | x | n
O=C1/C(=C\c2ccncc2)SC(=S)N1C1CCCCC1 | 52 | n | n | 43 | n | n | x | 42
COc1ccc2cc(/C=C/C(=O)c3ccco3)c(Cl)nc2c1 | 52.3 | n | n | 44.7 | 46.0 | 37.5 | n | 47.6
O=C(Cc1c(F)cccc1Cl)c1ccc(O)cc1O | 67 | n | n | 48 | 56 | 60 | 58 | 68
O=C(Cc1cccs1)Nc1nc2c(s1)CCCC2 | n | n | n | n | n | x | x | x
